Several values for one entry are separate records, joined by “and”; a condition that tells them apart may be missing. Equal entries are not always repeated. Inconclusive results are not listed. Entries that show only a call come without a potency. Where a structure was tested more than once in an assay, its records may differ in their call. Activity calls are given as the source filed them. Calls come from the whole dose curve; as a rule, active = well fitted curve in the direction sought with a large enough effect in the repeat runs; inconclusive = weak or mixed curves; inactive = no such curve, though single readings can be large; an effect the other way counts as inactive or inconclusive.
Potency is the fitted concentration of half-maximal effect.

A short description of the first assay: qHTS RealTime-Glo MT Cell Viability Assay in HEK293 cells - 16 hour (AID 1224872). Note: nearly all actives have a fitted effect of over 50% in size. As to conditions: RealTime-Glo luminescence; series mostly up to 76.8 µM. The method, boiled down: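 Tox21 10K qHTS, HEK293, 600 cells/well, RealTime-Glo reagent co-dispensed with cells; 5 h preincubation, compound by pintool, 37 C, luminescence at 0–40 h.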
(In qHTS, concentration-response curves come from the screen itself.)
With `CC(C)C(=O)Nc1ccc([N+](=O)[O-])c(C(F)(F)F)c1`, the Potency was 20 µM (active) and 19.5 µM (active) and 10.7 µM (active).

Regarding `CN(N=O)C(=O)N[C@@H]1[C@@H](O)[C@H](O)[C@@H](CO)O[C@@H]1O`, the Potency entry was “inactive”.

`NS(=O)(=O)O`: the Potency entry was “inactive”.

On to `C=CCc1ccc(O)c(OC)c1`, for which the Potency entry is “inactive”.

For the compound `C/C=C/C=C/C(=O)O`, the Potency result is “inactive”.

On to `Cc1ncc([N+](=O)[O-])n1C`, for which the Potency entry is “inactive”.

Turning to `CN(C)CCOC(C)(c1ccccc1)c1ccccn1` (configuration not stated), the Potency result was “inactive”.

`COc1ccc2c(c1)c(CC(=O)O)c(C)n2C(=O)c1ccc(Cl)cc1`: the Potency result is “inactive”.

Take `CN(C)C(=O)Nc1ccc(Cl)c(Cl)c1`: the Potency entry is “inactive”.

With `O=c1[nH]cc(F)c(=O)[nH]1`, the Potency entry is “inactive”.

Regarding `O=C(O)CC(O)C(=O)O` (configuration not stated), the Potency result is “inactive”.

Regarding `CC(=O)Nc1c(I)c(NC(C)=O)c(I)c(C(=O)O)c1I`, the Potency entry is “inactive”.

As to `Cc1c(C(=O)O)c(O)cc2c1C(=O)c1c(O)c([C@@H]3O[C@H](CO)[C@@H](O)[C@H](O)[C@H]3O)c(O)c(O)c1C2=O`, the Potency entry was “inactive”.

With `CCCCC1(COC(=O)CCC(=O)O)C(=O)N(c2ccccc2)N(c2ccccc2)C1=O`, the Potency result is “inactive”.

For the compound `Cc1ncc([N+](=O)[O-])n1CCO`, the Potency result is “inactive”.

In the case of `CCCCOC(=O)c1ccc(O)cc1`, the Potency is 24.8 µM (active) and inactive.

Consider `O=S1(=O)OC(c2ccc(O)cc2)(c2ccc(O)cc2)c2ccccc21`, for which the Potency result was “inactive”.

Turning to `NC(=O)c1cccnc1`, the Potency result is “inactive”.

Turning to `CC(=O)C(=O)O`, the Potency result was “inactive”.

Take `O=C1NS(=O)(=O)c2ccccc21`: the Potency entry was “inactive”.

As for `F[B-](F)(F)F`, the Potency result was “inactive”.

For `CC(C)c1c(C(=O)Nc2ccccc2)c(-c2ccccc2)c(-c2ccc(F)cc2)n1CC[C@@H](O)C[C@@H](O)CC(=O)O`, the Potency entry is “inactive”.

With `Cc1cc(C)nc(NS(=O)(=O)c2ccc(N)cc2)n1`, the Potency result was “inactive”.

For the compound `CN(C)CCOC(c1ccccc1)c1ccccc1`, the Potency result is “inactive”.

For `CCCC[P+](CCCC)(CCCC)CCCC`, the Potency is 21.8 µM (active).

On to `C=C(C)C(=O)OCC(C)O` (configuration not stated), for which the Potency result is “inactive”.

Take `Nc1ccc(S(N)(=O)=O)cc1`: the Potency result was “inactive”.

For the compound `CS(=O)(=O)OCCCCOS(C)(=O)=O`, the Potency entry was “inactive”.

As to `CCOC(N)=O`, the Potency entry is “inactive”.

A further assay is described as follows: qHTS RealTime-Glo MT Cell Viability Assay in HepG2 cells - 8 hour (AID 1224873). Note: nearly all actives have a fitted effect of over 55% in size. The conditions noted are these: RealTime-Glo luminescence; series mostly up to 76.8 µM. The method, boiled down: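 HepG2 cells mixed with RealTime-Glo MT reagents (NanoLuc plus cell-permeant prosubstrate) were seeded at 600 cells/well, incubated 5 h at 37 C/5% CO2, then pinned with compounds in DMSO; nonlytic luminescence tracked viability during 40 h treatment.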
For the compound `CC(C)C(=O)Nc1ccc([N+](=O)[O-])c(C(F)(F)F)c1`, the Potency result was “inactive”.

In the case of `CN(N=O)C(=O)N[C@@H]1[C@@H](O)[C@H](O)[C@@H](CO)O[C@@H]1O`, the Potency result is “inactive”.

In the case of `NS(=O)(=O)O`, the Potency entry is “inactive”.

Turning to `C=CCc1ccc(O)c(OC)c1`, the Potency result was “inactive”.

`C/C=C/C=C/C(=O)O`: the Potency result is “inactive”.

Regarding `Cc1ncc([N+](=O)[O-])n1C`, the Potency entry is “inactive”.

Regarding `CN(C)CCOC(C)(c1ccccc1)c1ccccn1` (configuration not stated), the Potency result is “inactive”.

Take `COc1ccc2c(c1)c(CC(=O)O)c(C)n2C(=O)c1ccc(Cl)cc1`: the Potency result was “inactive”.

Turning to `CN(C)C(=O)Nc1ccc(Cl)c(Cl)c1`, the Potency result was “inactive”.

Turning to `O=c1[nH]cc(F)c(=O)[nH]1`, the Potency entry is “inactive”.

Turning to `O=C(O)CC(O)C(=O)O` (configuration not stated), the Potency entry is “inactive”.

Regarding `CC(=O)Nc1c(I)c(NC(C)=O)c(I)c(C(=O)O)c1I`, the Potency result is “inactive”.

With `Cc1c(C(=O)O)c(O)cc2c1C(=O)c1c(O)c([C@@H]3O[C@H](CO)[C@@H](O)[C@H](O)[C@H]3O)c(O)c(O)c1C2=O`, the Potency entry was “inactive”.

For the compound `CCCCC1(COC(=O)CCC(=O)O)C(=O)N(c2ccccc2)N(c2ccccc2)C1=O`, the Potency entry is “inactive”.

With `Cc1ncc([N+](=O)[O-])n1CCO`, the Potency result was “inactive”.

Regarding `CCCCOC(=O)c1ccc(O)cc1`, the Potency result is “inactive”.

`O=S1(=O)OC(c2ccc(O)cc2)(c2ccc(O)cc2)c2ccccc21`: the Potency is 49 µM (active) and inactive.

Consider `NC(=O)c1cccnc1`, for which the Potency result is “inactive”.

With `CC(=O)C(=O)O`, the Potency entry was “inactive”.

`O=C1NS(=O)(=O)c2ccccc21`: the Potency result was “inactive”.

As to `F[B-](F)(F)F`, the Potency entry was “inactive”.

In the case of `CC(C)c1c(C(=O)Nc2ccccc2)c(-c2ccccc2)c(-c2ccc(F)cc2)n1CC[C@@H](O)C[C@@H](O)CC(=O)O`, the Potency entry is “inactive”.

On to `Cc1cc(C)nc(NS(=O)(=O)c2ccc(N)cc2)n1`, for which the Potency entry is “inactive”.

Turning to `CN(C)CCOC(c1ccccc1)c1ccccc1`, the Potency result was “inactive”.

With `CCCC[P+](CCCC)(CCCC)CCCC`, the Potency entry is “inactive”.

Turning to `C=C(C)C(=O)OCC(C)O` (configuration not stated), the Potency result is “inactive”.

For the compound `Nc1ccc(S(N)(=O)=O)cc1`, the Potency entry is “inactive”.

Turning to `CS(=O)(=O)OCCCCOS(C)(=O)=O`, the Potency entry is “inactive”.

Regarding `CCOC(N)=O`, the Potency entry is “inactive”.

The nature of the next assay: qHTS RealTime-Glo MT Cell Viability Assay in HEK293 cells - 40 hour (AID 1224874). Note: nearly all actives have a fitted effect of over 50% in size. The conditions noted are these: RealTime-Glo luminescence; max response: stronger effect = lower value. The method, boiled down:
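Tox21 screen in HEK293 using RealTime-Glo MT chemistry, with cells and reagent co-dispensed. Luminescence proportional to viable cell number was captured at intervals during 40 h compound exposure at 37 C.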
For the compound `CC(C)C(=O)Nc1ccc([N+](=O)[O-])c(C(F)(F)F)c1`, the Potency is 11.3 µM (active) and 21.9 µM (active) and 9.52 µM (active).

`CN(N=O)C(=O)N[C@@H]1[C@@H](O)[C@H](O)[C@@H](CO)O[C@@H]1O`: the max response is 1.13% (inactive) and 4.9% (inactive) and 1.17% (inactive).

For the compound `NS(=O)(=O)O`, the max response is 0.202% (inactive) [middle of 4 runs].

`C=CCc1ccc(O)c(OC)c1`: the max response is -1.8% (inactive) and -13.4% (inactive) and 5.2% (inactive).

On to `C/C=C/C=C/C(=O)O`, for which the max response was 4.62% (inactive) and 7.49% (inactive).

With `Cc1ncc([N+](=O)[O-])n1C`, the max response was 6.42% (inactive) and -0.882% (inactive) and 0.401% (inactive).

Consider `CN(C)CCOC(C)(c1ccccc1)c1ccccn1` (configuration not stated), for which the max response was 2.62% (inactive) and -0.138% (inactive) and 6.89% (inactive).

As to `COc1ccc2c(c1)c(CC(=O)O)c(C)n2C(=O)c1ccc(Cl)cc1`, the max response is -7.62% (inactive) and 0.0637% (inactive).

`CN(C)C(=O)Nc1ccc(Cl)c(Cl)c1`: the max response was -20.7% (inactive).

Regarding `O=c1[nH]cc(F)c(=O)[nH]1`, the max response was -1.84% (inactive) and 1.38% (inactive).

Regarding `O=C(O)CC(O)C(=O)O` (configuration not stated), the max response is -23.9% (inactive) and -4.53% (inactive) and 7.17% (inactive).

Turning to `CC(=O)Nc1c(I)c(NC(C)=O)c(I)c(C(=O)O)c1I`, the max response is 8.14% (inactive) and 7% (inactive) and 2.59% (inactive).

In the case of `Cc1c(C(=O)O)c(O)cc2c1C(=O)c1c(O)c([C@@H]3O[C@H](CO)[C@@H](O)[C@H](O)[C@H]3O)c(O)c(O)c1C2=O`, the max response is -10.5% (inactive) and -11.6% (inactive) and 0.861% (inactive).

`CCCCC1(COC(=O)CCC(=O)O)C(=O)N(c2ccccc2)N(c2ccccc2)C1=O`: the max response was 0.752% (inactive) and 12.4% (inactive) and 1.85% (inactive).

With `Cc1ncc([N+](=O)[O-])n1CCO`, the max response is 2.44% (inactive) and 13.2% (inactive) and 5.09% (inactive).

In the case of `CCCCOC(=O)c1ccc(O)cc1`, the Potency is 24.8 µM (active) and 21.9 µM (active).

With `O=S1(=O)OC(c2ccc(O)cc2)(c2ccc(O)cc2)c2ccccc21`, the max response was -23.8% (inactive).

As to `NC(=O)c1cccnc1`, the max response was 9.96% (inactive) and -1.91% (inactive) and 6.24% (inactive).

With `CC(=O)C(=O)O`, the max response is -1.91% (inactive) and -9.51% (inactive) and -2.01% (inactive).

As for `O=C1NS(=O)(=O)c2ccccc21`, the max response is 5.75% (inactive) [middle of 5 runs].

In the case of `F[B-](F)(F)F`, the max response is 7.4% (inactive) and 8.65% (inactive) and 0.515% (inactive).

As to `CC(C)c1c(C(=O)Nc2ccccc2)c(-c2ccccc2)c(-c2ccc(F)cc2)n1CC[C@@H](O)C[C@@H](O)CC(=O)O`, the max response was -21% (inactive).

`Cc1cc(C)nc(NS(=O)(=O)c2ccc(N)cc2)n1`: the max response was -37.4% (inactive) and -3.88% (inactive) and 7.67% (inactive).

In the case of `CN(C)CCOC(c1ccccc1)c1ccccc1`, the max response is -18.9% (inactive) and -8.63% (inactive) and 0.403% (inactive).

`CCCC[P+](CCCC)(CCCC)CCCC`: the Potency was 21.8 µM (active) and 17.7 µM (active) and 4.36 µM (active).

In the case of `C=C(C)C(=O)OCC(C)O` (configuration not stated), the max response is 1.34% (inactive) and 8.53% (inactive) and -3.84% (inactive).

Regarding `Nc1ccc(S(N)(=O)=O)cc1`, the max response is 9.21% (inactive) and 0.884% (inactive) and 1.65% (inactive).

For the compound `CS(=O)(=O)OCCCCOS(C)(=O)=O`, the max response was 2.47% (inactive) and 13.2% (inactive) and 7.82% (inactive).

As for `CCOC(N)=O`, the max response was 6.85% (inactive) and 12.6% (inactive) and -3.78% (inactive).

The record behind these values is PubChem BioAssay (Tox21).
